Assay outcomes (PubChem)
PLCg1 inh = PLC-gamma1 enzyme inhibitors, primary screen, biochemical, fluorescence, purified enzyme; inhibition, % at 12.2 µM; 370,000 tested, 0.84% active; AID 720700, 2013; fluorogenic substrate; in the data active = inhibition above about 9.5%
Target sequence (P19174 whole entry, looked up): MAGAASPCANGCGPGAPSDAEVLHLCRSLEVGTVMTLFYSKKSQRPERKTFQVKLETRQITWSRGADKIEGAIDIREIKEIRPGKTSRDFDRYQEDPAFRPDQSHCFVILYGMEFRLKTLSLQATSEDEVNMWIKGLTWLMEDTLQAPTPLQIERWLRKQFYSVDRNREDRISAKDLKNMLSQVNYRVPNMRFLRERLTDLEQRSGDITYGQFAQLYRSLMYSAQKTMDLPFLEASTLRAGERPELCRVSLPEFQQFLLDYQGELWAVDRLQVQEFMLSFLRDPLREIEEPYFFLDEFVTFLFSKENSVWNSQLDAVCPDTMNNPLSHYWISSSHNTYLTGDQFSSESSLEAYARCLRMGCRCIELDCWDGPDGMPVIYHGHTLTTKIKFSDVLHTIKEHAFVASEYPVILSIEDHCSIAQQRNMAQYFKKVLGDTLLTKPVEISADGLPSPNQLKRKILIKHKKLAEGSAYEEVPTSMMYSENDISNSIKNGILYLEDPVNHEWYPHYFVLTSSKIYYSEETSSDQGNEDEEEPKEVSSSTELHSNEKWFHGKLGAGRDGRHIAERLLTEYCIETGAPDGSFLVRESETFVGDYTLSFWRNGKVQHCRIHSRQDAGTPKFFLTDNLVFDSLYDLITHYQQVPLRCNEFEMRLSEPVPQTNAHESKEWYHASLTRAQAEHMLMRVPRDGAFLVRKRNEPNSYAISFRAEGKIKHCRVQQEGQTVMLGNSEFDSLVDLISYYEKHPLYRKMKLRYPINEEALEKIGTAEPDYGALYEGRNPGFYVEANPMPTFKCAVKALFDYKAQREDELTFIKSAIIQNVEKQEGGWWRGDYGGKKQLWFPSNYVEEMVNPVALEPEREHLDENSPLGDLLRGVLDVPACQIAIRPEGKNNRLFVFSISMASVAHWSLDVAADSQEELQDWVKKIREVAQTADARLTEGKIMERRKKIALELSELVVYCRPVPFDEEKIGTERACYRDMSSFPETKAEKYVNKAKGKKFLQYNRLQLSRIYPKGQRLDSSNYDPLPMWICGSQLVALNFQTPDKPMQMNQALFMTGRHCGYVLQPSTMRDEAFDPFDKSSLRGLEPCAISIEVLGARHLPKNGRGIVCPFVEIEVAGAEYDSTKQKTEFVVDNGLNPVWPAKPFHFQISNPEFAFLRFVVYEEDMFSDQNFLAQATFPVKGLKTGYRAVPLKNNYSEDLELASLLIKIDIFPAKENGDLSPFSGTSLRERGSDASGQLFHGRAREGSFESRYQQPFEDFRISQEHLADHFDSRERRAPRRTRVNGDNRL
PLC-beta3 inh = human PLC-beta3 inhibitors, primary screen, biochemical, fluorescence. 1-phosphatidylinositol 4,5-bisphosphate phosphodiesterase beta-3 (Homo sapiens), Q01970. Purified PLC-beta3, fluorogenic substrate. inhibition, % at 12.2 µM. AID 720704, 2013. 370,000 tested, 0.18% active; in the data active = inhibition above about 11%;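 also: 0% = median of compound wells on plate and 100% = full blocker control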
CR mimetic SO = reduction of superoxide in aged yeast, primary screen, HTS; superoxide response (% of plate mean), % at 10 µM; 330,000 tested, 0.18% active; S. cerevisiae aged cells, superoxide DHE fluorescence; hits give low values;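 active = superoxide response under a set limit, about three screen SD below normal, cut at about 65% in these data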;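 also: yeast aged for seven days with compound at 30 °C before DHE staining; 100% = average MFI of all compound-treated wells on the plate with controls excluded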
HGIII-sPLA2 inh = human group III sPLA2 inhibitors, primary screen, biochemical, QFRET, BODIPY PC-A2 liposome substrate | 370,000 tested, 0.56% active | QFRET BODIPY PC-A2 liposome hydrolysis, fluorescence | inhibition, % at 12.2 µM | Group 3 secretory phospholipase A2 (Homo sapiens), Q9NZ20;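 active = inhibition above mean plus 3 SD of compounds lying within the high and low control bounds, cut at about 19% in these data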;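 also: 0% = median of test compound wells and 100% = no enzyme DMSO wells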
AHR activator = AHR activators, primary screen, cell-based, luminescence, luciferase reporter, human; AHR-responsive luciferase reporter cells; activation, % at 5 µM; 320,000 tested, 2.5% active; AID 2796, 2010; in the data active = activation above about 47%;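 also: 0% = vehicle wells and 100% = reference agonist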
HIF activator = HIF pathway transcriptional activators, primary screen, cell-based, U2OS HRE-luciferase, luminescence | U2OS HRE-luciferase reporter; normalized: DMSO 0%, desferrioxamine 100% | 300,000 tested, 0.32% active | activation, % at 7.5 µM (by protocol);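 active = mean activation of at least 10% of the iron chelator positive control signal, with at least half of replicates also reaching 10%; inconclusive = mean and replicate majority disagree about reaching 10%; inactive = mean and most replicates under 10%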
The depositor's hits bear a star; i = inactive; ? = inconclusive; / = no result shown. Hits are enriched below; roughly 3.9% of the tested compounds scored in any of these assays.

SMILES | PLCg1 inh | PLC-beta3 inh | CR mimetic SO | HGIII-sPLA2 inh | AHR activator | HIF activator
CCCc1cc(=O)oc2cc(OCC(=O)Nc3ccc(S(N)(=O)=O)cc3)ccc12 | 2 | -4 | 122 | -8 | 0 | 1
O=C(Nc1ccc(O)c(-c2nc3ccccc3s2)c1)C1=COCCO1 | -164 | -154 | 91 | -10 | 50* | 0
O=C(CSc1nccn1-c1ccc(Cl)cc1)Nc1ccc2c(c1)OCO2 | -5 | -2 | 124 | -9 | 53* | /
CC(=O)c1c(C)nc(-c2ccccc2)nc1NC(=O)C(C)C | 0 | 3 | 99 | 0 | 15 | 0
CCNC(=O)C1CCCN(C(=O)c2cccc(OC(F)(F)F)c2)CC1 (configuration not stated) | -2 | -2 | / | -1 | / | /
COc1ccc2[nH]c3c(c2c1)CCN[C@]31C(=O)N(Cc2cn(Cc3ccccc3)nn2)c2ccccc21 | 8 | 1 | / | 1 | / | /
CC(C)(C)c1nnc(NC(=O)COc2ccc3c(c2)OCO3)s1 | -5 | -4 | 139 | -4 | 60* | 2
Cc1ccccc1C(=O)N[C@H](C(=O)N1CCC[C@H]1C(=O)NC1CCCC1)C1CCCCC1 | 2 | 6 | / | 0 | / | /
CCCNc1nc(Nc2ccc(C)cc2)nc(N2CCCC2)n1 | / | / | 101 | / | 50* | 0
Cc1ccc(S(=O)(=O)Nc2ccc(S(=O)(=O)Nc3cc(C)nc(C)n3)cc2)cc1 | 5 | -1 | 113 | -8 | -1 | -1
O=C(NCc1ccco1)c1ccccc1SCC(=O)N1CCCC1 | -7 | -9 | 84 | 9 | 6 | /
Cn1nccc1C(=O)Nc1ccc(Cl)cc1 | -2 | 2 | 94 | 4 | 5 | 1
O=C(NCCS(=O)(=O)N1CCN(c2ccccc2F)CC1)C1CC(=O)N(c2ccc(F)cc2)C1 (configuration not stated) | 0 | -3 | 69 | 6 | 0 | 456*
COCCN1Cc2cc(C(=O)OC)c3c(c2C1=O)c1ccccc1n3S(=O)(=O)c1ccc(OC)cc1 | -4 | -5 | / | -1 | / | /
CCN(C(=O)c1ccco1)c1nc(CC(=O)Nc2ccc(Cl)cc2)cs1 | -2 | -2 | 90 | -3 | 78* | 1
COC(=O)[C@]12C[C@H](CC(=O)NCc3ccc(C)o3)C(=O)N(CCC3=CCCCC3)C1=C[C@H](C(C)C)O[C@@H]2C1CC1 | -2 | 0 | / | -8 | / | /
CCOc1ccccc1NC(=O)NCCc1c[nH]c2ccccc12 | 5 | -6 | 100 | -53 | 64* | -4
COc1ccccc1C(CNc1ncccc1[N+](=O)[O-])N(C)C (configuration not stated) | -4 | -14 | 99 | 8 | 1 | -1
O=C(/C=C/c1c[nH]c2ccccc12)c1cccc2ccccc12 | -232 | -278 | 91 | -31 | 68* | 2
CN1/C(=C\C=Nc2ccc3ccccc3c2)C(C)(C)c2ccccc21 | / | / | 107 | / | 55* | /
CCCCN(C)CCNC(=O)C1CCN(S(=O)(=O)c2cccc3nsnc23)CC1 | 0 | -11 | 89 | 4 | 0 | 0
COCCCNc1nc2c(-c3cccc(C)c3)nnn2c2ccccc12 | -427 | i | 93 | 2 | 49* | 1
CC(C)c1ccc(NC2CCCN(C(=O)c3ccsc3)C2)cc1 (configuration not stated) | 1 | -6 | 96 | 4 | 19 | 1
Cc1ncoc1C(=O)N1CCCC(N2CCN(c3cccc(C(F)(F)F)c3)CC2)C1 (configuration not stated) | 5 | -4 | 119 | -4 | 55* | 1
OCc1cc(Br)ccc1OCc1nc2ccccc2s1 | / | / | 90 | / | 48* | 6
SMILES | PLCg1 inh | PLC-beta3 inh | CR mimetic SO | HGIII-sPLA2 inh | AHR activator | HIF activator
N#C/C(=N\Nc1ccc(Cl)cc1)C(N)=S | 2 | -3 | 106 | 1 | 59* | 0
CCOc1ccc2nc(NC(=O)Nc3ccccc3)sc2c1 | 2 | 2 | 110 | -8 | 78* | 5
Cc1ccc2[nH]cc(CCNC(=O)c3ccco3)c2c1 | -2 | -8 | 116 | -24 | 97* | 0
Cc1cc(C(=O)NC(=S)Nc2ccccc2N2CCOCC2)ccc1[N+](=O)[O-] | 3 | 2 | 94 | 15 | 12 | 0
CC(C)c1ccc(NC(=O)c2cc(S(=O)(=O)N3CCCC3)c[nH]2)cc1 | 1 | 0 | 116 | -7 | 49* | 0
CC(C)NC(=S)N/N=C/C1=CCC2CC1C2(C)C (configuration not stated) | -5 | 0 | 101 | 18 | -2 | 1
C=CCN1C(=O)[C@@H](CC(=O)NCc2ccccc2)[C@]2(C(=O)OC)CCCCC=C12 | 4 | 1 | / | -5 | / | /
Cc1ccc(-c2nc(N/N=C/c3cccc([N+](=O)[O-])c3)c3ccccc3n2)cc1 | 1 | 3 | 101 | -16 | 14 | 1
O=C(N/N=C/c1cccnc1)c1ccc(NC(=O)c2ccc(Cl)cc2)cc1 | -2 | -61 | 99 | 2 | 1 | 39*
CC1=C(C(=O)Nc2ccccc2C)C(c2ccc(C)o2)C2=C(CCCC2=O)N1 (configuration not stated) | -37 | -38 | 86 | 1 | 3 | 0
O=C(Nc1cccc(-c2nc3ccccc3s2)c1)C1=COCCO1 | -2 | 0 | 108 | -51 | 9 | 1
COc1ccc(NC(=O)CN(C)S(=O)(=O)c2ccccc2)c([N+](=O)[O-])c1 | 4 | 2 | 103 | 1 | -2 | 0
CC1=NN(c2nc(-c3ccc(C)cc3)cs2)C(=O)C1N=Nc1ccccc1O (configuration not stated) | 1 | -1 | 87 | -8 | 51* | 1
CCCCN(C)C(=O)CSc1nnc(-c2cccnc2)n1C1CCCCC1 | -2 | 1 | / | 2 | / | /
CCNc1sc(C(=O)c2cccs2)c(N)c1-c1nc2ccccc2s1 | -22 | -28 | 109 | 16 | 55* | 1
CNC(=O)c1cc(Nc2nnc(C)c3ccccc23)ccc1OC | -5 | -6 | 103 | 3 | 59* | 0
COc1ccc(-c2csc(NC(=O)CSc3nc(SC)ns3)n2)cc1 | 5 | 1 | 120 | -50 | 58* | 1
CCOc1ccc(N=C(C)C2=C(O)c3ccccc3C2=O)cc1 | -1 | -2 | 108 | -1 | 3 | 1
O=C1C2CCCN2C(c2ccccc2F)N1c1ccc(Cl)cc1 (configuration not stated) | 3 | 3 | 85 | 5 | 52* | -1
COc1ccccc1CNCC(=O)N1CC(=O)Nc2ccccc21 | -2 | -8 | 105 | 6 | 60* | -1
O=C(Nc1ccc(F)c(Cl)c1)C1CCCN(c2cnccn2)C1 (configuration not stated) | -17 | -39 | 97 | -6 | 73* | 0
Cc1cc(C)nc(N/N=C/C2=C(O)CC(c3ccccc3)CC2=O)n1 (configuration not stated) | -10 | -21 | 77 | 11 | 8 | 22*
CCC(=O)N1CCc2cc(S(=O)(=O)NCCC(=O)N3CCN(c4cccc(OC)c4)CC3)ccc21 | 1 | -3 | 90 | -6 | 1 | 30*
COc1cccc(Nc2nc(-c3ccccc3)nc3ccccc23)c1 | -286 | -396 | 91 | -15 | 54* | 1
CCc1cc(/C(Cc2ccccn2)=N\Nc2ccccc2)c(O)cc1O | -21 | -34 | 114 | -20 | 77* | 0
